# Compound activity (PubChem)
# The sample as a whole holds a higher share of hits than the screen did.
# Pf Dd2 inh: Plasmodium falciparum Dd2 growth inhibition; hit rate 4.3% among 120,000; P. falciparum Dd2 growth, SYBR Green, 72 h; Potency, µM (top dose mostly 28.9 µM), without a hit: at the highest dose activity, negative = inhibition, usual class: inhibitors; active means well fitted inhibition curve with a large enough effect;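 further: plate controls were DMSO vehicle for no effect and reference drug for full effect; nearly all actives have a fitted effect of over 65% in size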
#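 Readout: SYBR Green fluorescence, 485 nm excitation, 535 nm emission, after ~16 h lysis at 37C. Before that, Dd2-infected red cells (2.5% hematocrit) grew 72 h with compound, 29 uM top final concentration.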
# * hit, by the source's call; i = inactive; [ ] = another dose, or the depositor's remark. Potency means the concentration at half of the fitted maximal effect.
SMILES,Pf Dd2 inh
O=C(c1cn(C/C=C/c2ccccc2)nn1)N1CCN(c2cccc(Cl)c2)CC1,-3%
CN1CCC([C@@H]2CN(S(=O)(=O)c3ccc4c(c3)CCC4)C[C@H]2C(N)=O)CC1,9%
CN1C(=O)C2(CCN(C(=O)c3ccc(Cl)cc3)C2)c2ccccc21 (stereo not given),-21%
COCCCN1CCc2c(n(Cc3ccccc3)n(-c3ccccc3)c2=O)C1,11µM*
O=C1CCN(S(=O)(=O)c2ccc3c(c2)CCC3)CCCC(CO)CCN1 (stereo not given),-21%
COc1cccc(OC)c1C(=O)Nc1nc2c(s1)CCc1ccccc1-2,21%
CN(CC1CCOC1)S(=O)(=O)c1ccc(C(F)(F)F)cc1 (stereo not given),39%[5.79 µM]
COc1ccc(CN2CCc3oc(C)c(C(=O)N4CCN(C(C)=O)CC4)c3C2)cc1,-13%
CCOc1ccc(CN2CCC(CO)(Cc3ccccc3Cl)CC2)cc1,-20%
Cc1cccc(CN2CCCCCCN(C)C(=O)[C@@H]3CCC[C@@H]32)c1,2.5µM*
O=C(C1CCCC1)N1CC2(CCN(Cc3c[nH]c4ccccc34)CC2)Cc2ccccc21,4.5µM*
CN1C(=O)C2(CCN(C(=O)c3cc4c(s3)CCCC4)CC2)c2ccccc21,-6%
COc1cc(Cl)c(C)cc1NC(=O)CN1c2ccccc2S(=O)(=O)c2ccccc21,-7%
COCCN(C)C[C@@H]1CN(C(=O)c2cc3ccccc3s2)C[C@@H]1CO,3%
COc1ccc(F)cc1S(=O)(=O)N1CCCC(Cn2c(C3CC3)nc3cccnc32)C1 (stereo not given),i
CNC(=O)c1cccc(-c2cnc(Nc3ccccc3)c3c2CCO3)c1,-23%[44.1 µM]
O=S(=O)(Cc1ccccc1)N1CCC(Oc2ccc(-c3noc(C4CC4)n3)cc2)C1 (stereo not given),i[5.79 µM]
CCN(CC)Cc1cnc2c(C(=O)NC(C)C(=O)N(C)C)cnn2c1 (stereo not given),-7%
O=C(CCc1nc2ccccc2[nH]1)N1C[C@@H](CO)[C@H](c2ccncc2)C1,23%
CNC(=O)Nc1ccc(C)n(CC(=O)N2CCN(c3cccc(Cl)c3)CC2)c1=O,i
CC(=O)N1CC2(Cc3ccccc31)CN(C(=O)NC1CCCC1)C2,4%[44.1 µM]
O=C(NCCc1ccccc1)N1CCC(c2noc(-c3ccccc3)n2)C1 (stereo not given),i[5.79 µM]
O=C(NCCCc1ccccc1)C1(CCO)CCN(c2ncccn2)C1 (stereo not given),i
O=[S+]1([O-])NCC2(CCCN(Cc3ccc(Cl)cc3)C2)Oc2ncccc21 (stereo not given),-29%
CC(C)(C)C(=O)N1CCCC(c2nn(-c3ccccc3)c(=O)[nH]2)C1 (stereo not given),i
SMILES,Pf Dd2 inh
COCC(=O)N[C@@H]1CN(Cc2ccc(C#N)cc2)CC[C@@H]1c1nc(C)no1,25%[5.79 µM]
O=C(NC1CCC(O)CC1)c1ccc(-c2ncc3cnc(-c4cccc(F)c4)cn23)cc1 (stereo not given),i
COCCOCC(=O)N1CCC2(CC1)C(OC)CN2c1cccc(F)c1 (stereo not given),i
CO[C@H]1COCCN(C(=O)c2cccnc2)C1,24%[44.1 µM]
COCCNc1ccc(-c2noc([C@@H]3CCCN3Cc3cc(OC)c(OC)c(OC)c3)n2)cn1,8.9µM*
O=C(O)C1=NOC2CN(C(=O)c3cccc(Cl)c3)CC12 (stereo not given),-3%
CS(=O)(=O)NC[C@H]1OC[C@@H](NCc2ccccn2)[C@@H]1O,-14%[44.1 µM]
CSc1cccc(NC(=O)N2C[C@H](c3nc(-c4ccccc4)no3)[C@@H](C)C2)c1,i
CCCNC(=O)CC(c1ccccc1OC)c1c[nH]c2c(CC)cccc12 (stereo not given),i
CCN1C(=O)c2ccccc2S(=O)c2ccc(C(=O)N3CCN(c4cc(Cl)ccc4C)CC3)cc21 (stereo not given),8.9µM*
COc1ccc(C)cc1NC(=O)N1CCC(Oc2ncccc2C(=O)N(C)C)C1 (stereo not given),i
COc1ccc(N2CC(C(=O)NC3CC3)NC2=O)cc1 (stereo not given),4%[44.1 µM]
CN(Cc1ccccn1)C(=O)CC(c1cccc(O)c1)c1ccccc1Cl (stereo not given),i
O=C1[C@@H]2CSC(c3ccc(C(F)(F)F)cc3)N2C(=O)N1c1ccccc1 (stereo not given in full),12%
CC(C)C1CNC(Cc2ccccc2)CN1C(=O)OC(C)(C)C (stereo not given),8.9µM*
Cc1ccc2nc(-c3cccc(NC(=O)CSc4ccc(Cl)cc4)c3)oc2c1,11µM*
CCCCNC(=O)c1ccc2c(c1)N(C(=O)c1ccc(OC)cc1)CC2,-24%
CCCc1cc(=O)oc2c3c(ccc12)OCN(Cc1ccc(OC)cc1)C3,10µM*
COc1ccc(S(=O)(=O)c2c(Nc3ccccc3F)sc(C(=O)c3cccc(OC)c3)c2N)cc1,11µM*
COc1cccc(C2Cn3nnc(-c4nc(-c5ccc(Cl)cc5)no4)c3CO2)c1 (stereo not given),i
C=CCn1ncc(CN2CCC(c3nnc(Cn4ccnc4C)n3C)CC2)c1C,4%
CCCN1CCC2(CCN(C(=O)c3ccccc3)CC2)Oc2ccccc21,i
COc1ccccc1CCC(=O)N1CC[C@@H]2CN(S(C)(=O)=O)[C@@H]2C1,8%
c1ccc2sc([C@H]3CCN(CC4CCCCC4)C3)nc2c1,10µM*
CSCC[C@H](N)C(=O)N1CCC2(CCC(=O)N(Cc3ccccc3)C2)CC1,-17%
SMILES,Pf Dd2 inh
Cc1cn2nc(C(=O)N3CCC(NC(=O)c4ccsc4)CC3)cc2c(=O)[nH]1,-26%
CCC(CC)CN1C[C@]23C=C[C@H](O2)C(C(=O)N(C)Cc2nccs2)C3C1=O (stereo not given in full),-6%
O=C(c1ccccn1)N1CCC(Cc2nc(C3CCOCC3)no2)CC1,10%
CCCCNC(=O)c1noc(-c2ccc(C#N)cc2)n1,i
O=C(Nc1ccc(F)cc1)N[C@@H]1C[C@H](CO)[C@@H](O)[C@H]1O,-4%[44.1 µM]
CC(C)NC(=O)c1ccc(Cn2c(SCc3ccc(F)cc3)nc3cccnc32)cc1,-7%
COc1ccc(-n2nc(C3CCN(C(=O)Cc4ccccn4)CC3)[nH]c2=O)cc1,-8%
CCc1nc2c(NC(=O)NCc3ccc(OC)cc3)cccn2n1,i
O=C(N1CCN([S+](=O)([O-])Cc2ccccc2)CC1)N1CC2CC(C1)[C@H]1CCCC(=O)N1C2 (stereo not given in full),-6%
CC(C)c1noc(C2CCCN(Cc3cccnc3)CCC(=O)NCC2)n1 (stereo not given),0%
Cn1cc(CN2CC[C@@H](c3ccc4c(c3)OCO4)[C@H](O)C2)c2ccccc21,8.9µM*
Cc1cccc(NC(=O)N2CCc3c(c4ccccc4n3C)C2)c1C,i
COC(=O)c1ccccc1NC(=O)c1sc2nc(C)cc(C)c2c1NC(=O)c1ccccc1OC,33%
CCN1CCN(c2ncc3c(n2)CCN(Cc2ccc(C)s2)C3)CC1,-9%
O=C(NCCCn1ccnn1)c1cccc(S(=O)(=O)N2CCOCC2)c1,1%
COCc1noc(-c2ccc(N(C)CC3CC(=O)N(C(C)(C)C)C3)nc2)n1 (stereo not given),-14%
Cc1ccc(C)c(CN2C(=O)c3ccccc3S(=O)(=O)c3ccc(C(=O)N4CCN(C)CC4)cc32)c1,5µM*
O=C(c1ccc(C(F)(F)F)cc1)N1CCC2(CC1)COc1ccccc1CN2,-11%
COc1ccc(C(=O)N2CCC3(CC2)CC(O)CCO3)cc1 (stereo not given),28%
CCOc1ccccc1NC(=O)Nc1nnc(N2CCCCCC2)s1,-26%
O=C(NC1CC(=O)N(c2ccccc2)C1)c1ccc(S(=O)(=O)N2CCOCC2)cc1 (stereo not given),i
